Test results published in PubChem BioAssay (NCI).
About 83,000 compounds went through this panel and 20% of them were active in at least one assay; those are over-represented in the sample as a whole.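 Interpretation: 100, growth as untreated; towards 0, rising growth inhibition; 0, no net growth; 0 to -100, cell death. Compounds scoring below 10 were considered active.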 Unmarked numbers belong to inactive results. Calls of active or inactive are those of the source.

tested on: MDA-MB-468 breast; experiment: NCI-60 one-dose screen, 48 h (100 = growth as untreated, 0 = no growth, -100 = all killed); conditions: 10 µM unless noted

SMILES	growth
CC(C)(C)OC(=O)N1C/C(=C\c2cccs2)C(=O)/C(=C/c2cccs2)C1	87.5%
C#CC(C(C)C)N(CCO)CCCC (centres undefined)	103%
c1ccc(-c2nc(N3CCNCC3)c3oc(-c4ccccc4)nc3n2)cc1	-74% (active)
O=C(c1ccccc1)c1ccc(N2C(=O)C3C4c5ccccc5C(/C=C/C(=O)c5ccccn5)(c5ccccc54)C3C2=O)cc1 (centres undefined)	21.9%
O=C1C(c2c(O)[nH]c3ncccc23)=Nc2ccccc21	42.6%
C[C@@H]1CC[C@@H]2[C@@H]1[C@H](OC(=O)/C=C/c1ccccc1)[C@]1(c3ccccc3)C[C@@H](NC(=O)CO)[C@@]2(C)O1	98.3%
COc1ccc2c(Nc3ccc(NS(C)(=O)=O)cc3)c3ccccc3nc2c1	-59.5% (active)
Nc1nc(C(=O)N/N=C/c2ccc(F)cc2)nn1-c1ccc(S(N)(=O)=O)cc1	102%
COc1ccc(NC(=O)CSc2nnc(-c3ccc4nc(-c5ccc(OC)c(OC)c5)[nH]c4c3)o2)cc1OC	92.7%
O=C(Nc1cccc(Cn2c(=O)[nH]c3ccc(Oc4ncccn4)cc3c2=O)c1)c1cc(Cl)cc(Cl)c1	50.5%
C=C1CC[C@@H](C(=O)OC)Cc2nc(C)ccc21	106%
O=C(Nc1ccncc1)C(=O)c1cn(S(=O)(=O)c2cccc(Cl)c2)c2ccccc12	31.2%
CCCCC1COc2cccc3c2N1C=C/C3=C\C(=O)n1ccc2ccccc21 (centres undefined)	12.3%
CN(C)c1nc(-c2cccs2)n2nc(-c3ccc(Cl)cc3)cc2n1	33.6%
